Values joined by “and” are separate entries in the source; they are usually repeats but may differ in a detail not shown here. Equal values may be shown once. Active and inactive are the calls of the source.

Test [1] is described as follows: binders of probe aFSTL3 on microarray, primary screen, stem cell growth factor project, biochemical, small-molecule microarray, fluorescence 635/667 (AID 1064).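 Also: measures binding of the biotinylated anti-FSTL3 antibody to printed compounds.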 To be noted: higher = more signal.
Test [2] can be described thus: binders from COS7 lysate, DM2A8 probe, primary screen, torsin A project, cell lysate, small-molecule microarray, fluorescence 635/667 (AID 1065). To be noted: higher = more signal, COS7 lysate expressing mutant human TOR1A.
Test [3] can be described thus: binders of probe aFGF2 on microarray, primary screen, stem cell growth factor project, biochemical, small-molecule microarray, fluorescence 635/667 (AID 1067).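 Also: measures binding of biotinylated aFGF2 protein to printed compounds on slides; z-score merges feature fluorescence and signal-to-noise across triplicate slides.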 The settings on record: higher = more signal.
Test [4] is described as follows: binders of probe aFGF10 on microarray, primary screen, stem cell growth factor project, biochemical, small-molecule microarray, fluorescence 635/667 (AID 1071).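 Also: score merges 667 nm spot intensity and signal to noise from triplicate slides.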 To be noted: higher = more signal.
Test [5] addresses Neurogenic locus notch homolog protein 2 (Homo sapiens) (UniProt Q04721). As to the kind of experiment: Notch2 binders on small-molecule microarrays, primary screen, biochemical, small-molecule microarray, 635 nm fluorescence, stem cell growth factors (AID 1073). To be noted: Notch2 binding, higher = more signal.
Test [6] concerns the target Pro-neuregulin-1, membrane-bound isoform (Homo sapiens) (UniProt Q02297). The test is described as follows: NRG1 binders on small-molecule microarrays, primary screen, psychiatric disease protein project, biochemical, small-molecule microarray, fluorescence 635/667 (AID 1075).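 Also: score combines 667 nm spot fluorescence with signal to noise.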 To be noted: NRG1 binding, 635 nm fluorescence, higher = more signal.
For test [7], the system named is Neuregulin-1 EGF-like domain. As to the kind of experiment: binders of neuregulin-1 EGF-like domain, primary screen, biochemical, small-molecule microarray, 635 nm fluorescence (AID 1081).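 Also: binding of the protein to compounds printed on small-molecule microarray slides.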 To be noted: small-molecule microarray binding, higher = more signal.
Test [8] can be described thus: FRG1 promoter luciferase signal modulators, primary screen, FRG1 inhibition for FSHD, cell-based, C2C12 myotubes, firefly/Renilla luciferase, luminescence (AID 1084). To be noted: higher = more signal, called active from +8 up or from −8 down.
Test [9] is described as follows: binders of probe aFST on microarray, primary screen, stem cell growth factor project, biochemical, small-molecule microarray, fluorescence 635/667 (AID 1086).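 Also: score merges 667 nm fluorescence with signal-to-noise of each printed compound spot.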 The settings on record: higher = more signal.
A short description of test [10]: binders of probe aHhip on microarray, primary screen, stem cell growth factor project, biochemical, small-molecule microarray, fluorescence 635/667 (AID 1087).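 Also: score merges spot fluorescence at 667nm with spot signal to noise ratio.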 To be noted: higher = more signal.
For test [11], the system named is PRMT1 (protein arginine N-methyltransferase 1). As to the kind of experiment: PRMT1 binders on small-molecule microarrays, primary screen, biochemical, small-molecule microarray, 635 nm fluorescence (AID 1088).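 Also: binding of Prmt1 protein to compounds spotted on small-molecule microarray slides.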 To be noted: small-molecule microarray binding, higher = more signal.
The nature of test [12]: yeast growth modulation, basal conditions, primary screen, YJM789 clinical isolate, OD600, 24 h (AID 1089).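 Also: growth of clinical yeast isolate S. cerevisiae YJM 789 seeded 1000 cells per well; test concentration not given here.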 To be noted: S. cerevisiae YJM789 growth, higher = more signal, called active from +8 up or from −8 down.
A short description of test [13]: fission yeast growth modulation, primary screen, strain 972, OD600, 24 h, no modulator (AID 1090).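 Also: basal condition with compound alone and no growth modifier present; test concentration not given here.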 The settings on record: S. pombe 972 growth, higher = more signal, called active from +8 up or from −8 down.
Test [14] in a line: S. cerevisiae growth modulation with rapamycin, primary screen, strain BY4716, OD600, 96 h (AID 1091). Also: test concentration not given here. The settings on record: higher = more signal, called active from +8 up or from −8 down.
The target of test [15] is Torsin-1A-interacting protein 2 (Homo sapiens) (UniProt Q8NFQ8). As to the kind of experiment: LULL1 binders on small-molecule microarray, primary screen, cell lysate, human LULL1 lysate, 635/667 nm fluorescence (AID 1092).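 Also: probe is lysate of COS7 cells overexpressing human LULL1; score merges per-feature 667 nm fluorescence with signal-to-noise.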 To be noted: hLULL1 lysate binding, 635 nm fluorescence, higher = more signal.
The nature of test [16]: E. coli growth modulation, two-sided OD650, primary screen, E. coli filamentation project, strain DRC41, 24 h (AID 1093).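 Also: MC1000 strain lacking acrAB efflux and sulA so SOS filamentation is blocked; test concentration not given here.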 To be noted: OD650, 24 h, higher = more signal, called active from +8 up or from −8 down.
Test [17] is described as follows: small-molecule microarray binders of probe aLefty2, primary screen, biochemical, biotinylated probe, 635/667 nm fluorescence (AID 1094).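 Also: score merges spot fluorescence near 667 nm with spot signal-to-noise ratio.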 The settings on record: higher = more signal.
Test [18] relates to Noggin (protein binding on small-molecule microarray). The test is described as follows: Noggin binders on small-molecule microarray, primary screen, biochemical, 635/667 nm fluorescence (AID 1095).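 Also: score merges 667 nm feature fluorescence with signal to noise over triplicate slides.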 The settings on record: 635 nm fluorescence, higher = more signal.
In test [19] the target is Neurogenic locus notch homolog protein 3 (Homo sapiens) (UniProt Q9UM47). As to the kind of experiment: NOTCH3 binders on small-molecule microarray, primary screen, biochemical, 635/667 nm fluorescence (AID 1096). The settings on record: NOTCH3 binding, 635 nm fluorescence, higher = more signal.
Test [20] in a line: small-molecule microarray binders of probe aEGFR, primary screen, biochemical, biotinylated probe, 635/667 nm fluorescence (AID 1097).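 Also: probe is a biotinylated anti-EGFR antibody binding compounds printed on slides; score combines fluorescence near 667 nm and signal to noise of each spot.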 The settings on record: higher = more signal.

Chain of Pro-neuregulin-1, membrane-bound isoform (Homo sapiens) (Q02297 whole entry, looked up, the tested form may be a part, canonical isoform): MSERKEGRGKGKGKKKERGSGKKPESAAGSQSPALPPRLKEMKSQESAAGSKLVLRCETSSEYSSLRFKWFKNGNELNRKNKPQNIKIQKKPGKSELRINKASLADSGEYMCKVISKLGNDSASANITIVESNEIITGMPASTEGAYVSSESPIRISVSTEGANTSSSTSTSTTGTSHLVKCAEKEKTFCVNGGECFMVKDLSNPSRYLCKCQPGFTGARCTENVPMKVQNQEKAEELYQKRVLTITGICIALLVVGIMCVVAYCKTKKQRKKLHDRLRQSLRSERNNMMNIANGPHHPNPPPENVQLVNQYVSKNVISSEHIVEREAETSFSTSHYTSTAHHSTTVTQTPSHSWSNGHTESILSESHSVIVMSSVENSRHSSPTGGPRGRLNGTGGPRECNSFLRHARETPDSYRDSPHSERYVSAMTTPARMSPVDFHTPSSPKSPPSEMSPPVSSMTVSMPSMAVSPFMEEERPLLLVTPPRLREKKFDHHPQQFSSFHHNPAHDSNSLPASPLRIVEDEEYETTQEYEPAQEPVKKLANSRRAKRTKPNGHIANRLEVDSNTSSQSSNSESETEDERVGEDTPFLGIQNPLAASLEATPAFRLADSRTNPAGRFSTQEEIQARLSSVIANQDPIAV
Chain of Neurogenic locus notch homolog protein 3 (Homo sapiens) (Q9UM47 whole entry, looked up): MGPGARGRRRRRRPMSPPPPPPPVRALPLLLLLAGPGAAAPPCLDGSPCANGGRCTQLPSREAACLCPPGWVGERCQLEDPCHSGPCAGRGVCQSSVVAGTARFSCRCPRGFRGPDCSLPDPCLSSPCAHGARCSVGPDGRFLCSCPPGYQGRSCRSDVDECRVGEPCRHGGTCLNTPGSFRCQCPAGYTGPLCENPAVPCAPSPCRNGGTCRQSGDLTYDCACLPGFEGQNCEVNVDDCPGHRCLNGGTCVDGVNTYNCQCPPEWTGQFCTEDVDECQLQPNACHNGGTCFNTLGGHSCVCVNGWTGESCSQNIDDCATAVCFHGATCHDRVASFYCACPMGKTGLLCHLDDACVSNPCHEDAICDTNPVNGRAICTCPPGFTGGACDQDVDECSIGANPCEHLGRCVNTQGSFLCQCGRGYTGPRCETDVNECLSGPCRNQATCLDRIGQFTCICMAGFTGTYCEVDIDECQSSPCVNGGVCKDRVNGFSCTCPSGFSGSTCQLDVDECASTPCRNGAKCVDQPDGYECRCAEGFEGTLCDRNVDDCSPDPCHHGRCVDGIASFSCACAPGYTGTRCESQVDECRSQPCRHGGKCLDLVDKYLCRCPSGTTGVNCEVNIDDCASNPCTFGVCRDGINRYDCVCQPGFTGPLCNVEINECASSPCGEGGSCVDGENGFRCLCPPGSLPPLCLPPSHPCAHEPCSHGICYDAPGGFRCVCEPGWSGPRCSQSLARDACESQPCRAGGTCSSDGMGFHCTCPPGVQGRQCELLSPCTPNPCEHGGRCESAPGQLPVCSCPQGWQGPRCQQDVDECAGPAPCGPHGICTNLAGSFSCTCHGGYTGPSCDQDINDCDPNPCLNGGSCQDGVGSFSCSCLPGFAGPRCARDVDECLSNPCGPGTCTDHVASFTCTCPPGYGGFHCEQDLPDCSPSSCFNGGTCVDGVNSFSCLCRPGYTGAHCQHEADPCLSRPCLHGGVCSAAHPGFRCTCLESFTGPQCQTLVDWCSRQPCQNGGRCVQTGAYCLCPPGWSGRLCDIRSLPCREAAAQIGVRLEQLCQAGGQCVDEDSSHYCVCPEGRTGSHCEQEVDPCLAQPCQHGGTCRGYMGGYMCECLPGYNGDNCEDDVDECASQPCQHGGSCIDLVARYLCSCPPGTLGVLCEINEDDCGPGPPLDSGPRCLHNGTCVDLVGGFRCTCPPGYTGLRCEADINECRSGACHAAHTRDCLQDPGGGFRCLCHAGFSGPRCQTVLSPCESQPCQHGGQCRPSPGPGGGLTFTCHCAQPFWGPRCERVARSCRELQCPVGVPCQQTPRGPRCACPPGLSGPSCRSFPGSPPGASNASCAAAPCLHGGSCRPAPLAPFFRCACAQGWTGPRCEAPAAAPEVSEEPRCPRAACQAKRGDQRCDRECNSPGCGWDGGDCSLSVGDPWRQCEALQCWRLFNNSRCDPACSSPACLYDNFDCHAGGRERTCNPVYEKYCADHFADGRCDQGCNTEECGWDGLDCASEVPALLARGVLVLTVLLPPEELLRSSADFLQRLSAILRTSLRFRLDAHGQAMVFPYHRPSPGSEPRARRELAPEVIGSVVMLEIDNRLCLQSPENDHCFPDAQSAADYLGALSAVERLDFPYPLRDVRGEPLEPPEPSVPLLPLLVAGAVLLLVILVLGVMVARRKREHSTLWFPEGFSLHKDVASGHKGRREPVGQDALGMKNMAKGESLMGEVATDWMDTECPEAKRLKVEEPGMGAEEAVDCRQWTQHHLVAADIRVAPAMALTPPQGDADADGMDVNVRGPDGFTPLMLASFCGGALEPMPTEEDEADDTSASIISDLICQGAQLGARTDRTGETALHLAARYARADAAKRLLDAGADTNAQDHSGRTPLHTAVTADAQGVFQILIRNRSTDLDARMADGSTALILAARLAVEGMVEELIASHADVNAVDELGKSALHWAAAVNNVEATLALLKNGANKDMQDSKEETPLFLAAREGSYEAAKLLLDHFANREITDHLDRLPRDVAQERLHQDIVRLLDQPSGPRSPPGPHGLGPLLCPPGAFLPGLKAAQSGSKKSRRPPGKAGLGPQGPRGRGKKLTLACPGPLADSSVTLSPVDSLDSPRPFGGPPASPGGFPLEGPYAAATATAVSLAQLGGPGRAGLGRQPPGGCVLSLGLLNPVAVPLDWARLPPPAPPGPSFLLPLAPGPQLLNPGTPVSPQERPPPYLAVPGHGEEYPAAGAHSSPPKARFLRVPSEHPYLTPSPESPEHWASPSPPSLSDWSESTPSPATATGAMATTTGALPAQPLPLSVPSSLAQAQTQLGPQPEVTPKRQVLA
Chain of Torsin-1A-interacting protein 2 (Homo sapiens) (Q8NFQ8 whole entry, looked up): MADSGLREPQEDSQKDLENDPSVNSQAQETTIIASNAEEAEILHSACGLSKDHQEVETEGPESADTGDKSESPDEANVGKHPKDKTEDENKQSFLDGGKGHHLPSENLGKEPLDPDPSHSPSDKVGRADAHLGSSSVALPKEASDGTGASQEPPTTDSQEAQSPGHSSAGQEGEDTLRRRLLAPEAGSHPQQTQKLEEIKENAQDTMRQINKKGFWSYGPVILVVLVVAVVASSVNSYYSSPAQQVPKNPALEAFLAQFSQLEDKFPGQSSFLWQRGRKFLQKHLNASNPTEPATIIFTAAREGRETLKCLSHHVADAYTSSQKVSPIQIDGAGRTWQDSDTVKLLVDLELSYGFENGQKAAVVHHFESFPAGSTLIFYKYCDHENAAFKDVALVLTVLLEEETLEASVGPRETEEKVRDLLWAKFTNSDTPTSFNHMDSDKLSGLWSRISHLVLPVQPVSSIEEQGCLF

With `C=C(C)C(=O)OC[C@@H]1CN2[C@@H](CC[C@@H](C)[C@@H]2c2ccc(Br)cc2)C(=O)O1`, the composite z-score in test [1] is -0.577; in test [2], -0.275; in test [3], -0.083; in test [4] it was 0.733; in [5] it was 0.636; in test [6], 0.776. Besides, the composite z-score in test [7] was 1.1; in [9], 0.129; in test [10], -0.0645; in test [11] it was 0.819; in test [15], 1.32; in test [17], -0.247. The composite z-score in test [18] turned out to be 0.314; in test [19], 0.259; in test [20], 0.0251. Also, the z-score in test [8] was -0.889 (inactive); in [12], -0.792 (inactive); in [13], -2.7 (inactive); in [14] it was -1.52 (inactive); in test [16], 0.53 (inactive).
With `COC(=O)C1=C2N(Cc3ccccc3)C(C)=C(C(=O)OC)[C@@H](c3ccccc3)N2C(=O)[C@](O)(C(=O)OC)C1`, the composite z-score was -0.416 and -0.485 in [1]; 0.969 and 0.932 in test [2]; -0.166 and -0.0477 in test [3]; 0.0291 and 0.291 in test [4]; 1.12 and 0.305 in [5]; 0.598 and -0.247 in test [6]. Moreover, the composite z-score was 1.09 and -0.265 in test [7]; 0.084 and 0.0516 in [9]; 0.065 and -0.0237 in test [10]; 0.691 and 0.144 in test [11]; 1.8 and -0.466 in test [15]; -0.142 and -0.235 in test [17]. The composite z-score in test [18] is 1.14 and 0.796; in test [19] it was 0.81 and 0.263; in [20] it was -0.142 and -0.133. Moreover, the z-score in test [8] was -0.0085 (inactive) and 0.0331 (inactive); in [12], -0.149 (inactive) and -0.0628 (inactive); in test [13], -0.925 (inactive) and -0.134 (inactive); in test [14] it was -1.34 (inactive) and -0.299 (inactive); in [16], 0.788 (inactive) and -0.0132 (inactive).
As for `COC(=O)[C@H](C)NC(=O)CCC1CC(OC(=O)NCCc2ccc(F)cc2)CC2(CCCC(COC(=O)NCCCN3CCCC3=O)O2)O1` (stereo not given in full), the composite z-score is -0.78 in test [1]; 0.267 in test [2]; -0.0358 in test [3]; 0.404 in [4]; 1.25 in [5]; 0.623 in test [6]. For the same compound, the composite z-score is 1.2 in [7]; 0.367 in test [9]; 0.0373 in test [10]; 1.55 in test [11]; 1.64 in [15]; -0.168 in test [17]. In addition, the composite z-score in test [18] was 0.727; in test [19] it was 1.03; in [20], -0.0505. In addition, the z-score in [8] was 0.434 (inactive); in [12], -0.432 (inactive); in [13], 0.899 (inactive); in test [14] it was 0.849 (inactive); in test [16], -0.681 (inactive).
On to `C=C[C@H](OC)[C@@H](O)c1ccc(O)c(F)c1`, for which the composite z-score in [1] was 1.25 and 1.29; in test [2] it was -0.903 and -2.05; in test [3], -0.116 and -0.247; in [4], -0.458 and -0.0501; in [5] it was -2.17 and -1.38; in [6] it was -0.527 and -1.01. For the same compound, the composite z-score is -0.0988 and 0.736 in test [7]; -1.08 and -1.54 in [9]; -0.213 and -0.314 in [10]; -1.12 and -0.749 in test [11]; -0.93 and -0.808 in test [15]; -0.0992 and -0.215 in test [17]. The composite z-score in test [18] is -2.38 and -1.6; in [19] it was -1.42 and -1.23; in test [20], -0.435 and -0.387. The z-score in test [8] is 0.537 (inactive) and -0.0808 (inactive); in test [12], -0.603 (inactive) and 0.106 (inactive); in test [13], -0.0898 (inactive) and -0.311 (inactive); in [14], -1.17 (inactive) and -0.327 (inactive); in test [16] it was -0.853 (inactive) and 0.238 (inactive).
As to `CO[C@H]1COC(=O)CC=C[C@@H](C)COC(=O)[C@H](CCSC)NC(=O)CC=C[C@@H]1C`, the composite z-score in [1] was -0.638 and -0.893; in test [2] it was 2.71 and 2.84; in test [3], 0.561 and -0.386; in [4], -0.174 and -0.853; in test [5] it was -0.375 and -0.583; in test [6], -0.591 and -1.25. Moreover, the composite z-score in test [7] was 1.01 and 0.444; in test [9], 0.536 and 0.0907; in test [10], 0.12 and -0.154; in [11] it was 1.55 and 1.54; in [15], -0.649 and -1.15; in [17], -0.114 and -0.0629. For the same compound, the composite z-score in test [18] is 1.64 and 2.04; in test [19] it was 0.593 and 0.59; in test [20], 0.49 and 0.59. Also, the z-score was -0.172 (inactive) and -0.845 (inactive) in [8]; 0.833 (inactive) and -0.697 (inactive) in test [12]; -0.201 (inactive) and -0.712 (inactive) in [13]; 0.35 (inactive) and -0.862 (inactive) in [14]; 0.32 (inactive) and -0.145 (inactive) in [16].
`C=CCN(CCCC)C(=O)C1N(C(C)(C)CO)C(=O)C2C(C(=O)O)C3C=CC21O3` (stereo not given): the composite z-score was 0.501 and 0.858 in [1]; -0.796 and -1.83 in test [2]; -0.249 and -0.252 in test [3]; -1.94 and -1.01 in [4]; -1.33 and -1.67 in test [5]; 1.06 and -1.21 in test [6]. The composite z-score in test [7] is 0.111 and -0.645; in test [9], -1.12 and -0.587; in test [10], -0.204 and -0.0645; in [11] it was -0.278 and -1.01; in test [15] it was -0.523 and -0.805; in [17] it was -0.223 and -0.124. Further, the composite z-score in test [18] is -2.07 and -1.17; in test [19] it was -0.732 and -0.74; in test [20], -0.23 and -0.336. For the same compound, the z-score was 1.4 (inactive) and 0.963 (inactive) in test [8]; -0.412 (inactive) and 0.0394 (inactive) in test [12]; 0.0945 (inactive) and 0.0925 (inactive) in [13]; -0.626 (inactive) and -0.302 (inactive) in test [14]; -0.21 (inactive) and -0.367 (inactive) in test [16].
For `CC(C)=NO[C@@H](C)c1cc(-c2c(C)cc(C)cc2C)no1`, the composite z-score was 1.18 in [1]; -0.146 in [2]; -0.135 in [3]; 0.0794 in test [4]; -0.243 in test [5]; -0.0227 in test [6]. Moreover, the composite z-score in test [7] is -0.304; in test [9] it was -0.163; in [10] it was 0.0854; in test [11] it was -0.389; in test [15], 0.168; in test [17] it was -0.122. Further, the results for the composite z-score in test [18], in test [19] and in [20] were 0.412, -0.434 and -0.101, respectively. Moreover, the z-score in [8] is 0.122 (inactive); in test [12], -0.166 (inactive); in test [13], -3.55 (inactive); in test [14], -0.0423 (inactive); in [16] it was -0.272 (inactive).
As for `C=CCN(Cc1ccccc1)C(=O)C1N(CCOCCO)C(=O)C2C(C(=O)O)C3C=CC21O3` (stereo not given), the composite z-score in [1] was 1.75 and 1.34; in test [2], -1.1 and -1.84; in [3] it was -0.309 and -0.27; in test [4], -2.7 and -1.09; in [5] it was -2.27 and -1.42; in [6] it was 1.27 and 0.866. Also, the composite z-score in [7] is 0.731 and 0.433; in test [9] it was -1.06 and -1.03; in test [10] it was -0.423 and -0.362; in test [11] it was -0.576 and -0.797; in [15] it was 3.27 and 2.73; in test [17], 0.22 and 0.141. Moreover, the composite z-score was -3.1 and -1.88 in test [18]; -0.74 and -0.734 in test [19]; -0.323 and -0.278 in test [20]. In addition, the z-score in test [8] is -0.91 (inactive) and -0.244 (inactive); in test [12], -1.93 (inactive) and 0.844 (inactive); in test [13], -1.52 (inactive) and -0.0833 (inactive); in [14], -1.25 (inactive) and 0.225 (inactive); in [16], 2.42 (inactive) and 1.4 (inactive).

These data come from PubChem BioAssay.
